Assay results reported in PubChem BioAssay AID1159580 (chemical genetic matrix, 2015).
Out of some 5,500 compounds screened, about 2,000 (36%) were called active. About 18% were inconclusive and are not listed. This is one part of the list. A number with no mark means an inactive call. No stated cut-off is given here; in the data, active means normalized growth mostly below about 0.91 (no sharp cut-off); inconclusive means no clear call, values can overlap the other calls; inactive means mostly above about 0.92.

Assay: chemical genetic growth profiling, strain panel (AID 1159580);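 further: tested at 20 µM; growth read once vehicle control cultures reached saturation at 30 °C; 1 = growth at the plate median or of vehicle wells; lower values mean less growth of the strain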
Details: growth OD
[1] = S. cerevisiae deletion strains, locus YAL013W, strain DEP1, hits give low values
[2] = S. cerevisiae deletion strains, locus YBR229C, strain ROT2, hits give low values
[3] = S. cerevisiae deletion strains, locus YDL101C, strain DUN1, hits give low values
[4] = S. cerevisiae deletion strains, locus YDL134C, strain PPH21, hits give low values
[5] = S. cerevisiae deletion strains, locus YDR150W, strain NUM1, hits give low values
[6] = S. cerevisiae deletion strains, locus YEL061C, strain CIN8, hits give low values
[7] = S. cerevisiae deletion strains, locus YGR078C, strain PAC10, hits give low values
[8] = S. cerevisiae deletion strains, locus YGR229C, strain SMI1, hits give low values
[9] = S. cerevisiae deletion strains, locus YHR030C, strain SLT2, hits give low values
[10] = S. cerevisiae deletion strains, locus YHR087W, strain rtc3, hits give low values
[11] = S. cerevisiae deletion strains, locus YJR043C, strain POL32, hits give low values
[12] = S. cerevisiae deletion strains, locus YJR075W, strain HOC1, hits give low values
[13] = S. cerevisiae deletion strains, locus YKL190W, strain CNB1, hits give low values
[14] = S. cerevisiae deletion strains, locus YLR039C, strain RIC1, hits give low values
[15] = S. cerevisiae deletion strains, locus YLR058C, strain SHM2 (second series), hits give low values
[16] = S. cerevisiae deletion strains, locus YLR085C, strain ARP6, hits give low values
[17] = S. cerevisiae deletion strains, locus YLR262C, strain YPT6, hits give low values
[18] = S. cerevisiae deletion strains, locus YML094W, strain GIM5, hits give low values
[19] = S. cerevisiae deletion strains, locus YMR219W, strain ESC1, hits give low values
[20] = S. cerevisiae deletion strains, locus YMR263W, strain SAP30, hits give low values
[21] = S. cerevisiae deletion strains, locus YNL153C, strain GIM3, hits give low values
[22] = S. cerevisiae deletion strains, locus YNL298W, strain CLA4 (second series), hits give low values
[23] = S. cerevisiae deletion strains, locus YNL322C, strain KRE1, hits give low values
[24] = S. cerevisiae deletion strains, locus YNR030W, strain Alg12, hits give low values
[25] = S. cerevisiae deletion strains, locus YOL006C, strain TOP1, hits give low values
[26] = S. cerevisiae deletion strains, locus YPL055C, strain LGE1, hits give low values
[27] = S. cerevisiae deletion strains, locus YPL241C, strain CIN2, hits give low values
[28] = S. cerevisiae deletion strains, locus YPR135W, strain CTF4, hits give low values
[29] = S. cerevisiae strains, strain wild type, hits give low values
[30] = S. cerevisiae deletion strains, locus YJL187C, strain SWE1, hits give low values

Structure (SMILES): O=[N+]([O-])c1ccccc1SCc1n[nH]c(=S)n1-c1cccc(C(F)(F)F)c1
- normalized growth [1]: 0.973
- normalized growth [2]: 0.991
- normalized growth (S. cerevisiae deletion strains, locus YCL061C, strain MRC1, hits give low values): 0.989
- normalized growth [3]: 1
- normalized growth [4]: 1.01
- normalized growth [5]: 1.01
- normalized growth [6]: 0.969
- normalized growth [7]: 0.967
- normalized growth [8]: 0.994
- normalized growth [9]: 1.04
- normalized growth [10]: 1.01
- normalized growth [11]: 0.999
- normalized growth [12]: 1.02
- normalized growth [13]: 0.974
- normalized growth [14]: 0.988
- normalized growth [15]: 0.996
- normalized growth [16]: 0.87
- normalized growth [17]: 1.01
- normalized growth [18]: 0.967
- normalized growth [19]: 0.992
- normalized growth [20]: 1
- normalized growth [21]: 1.03
- normalized growth [22]: 0.932
- normalized growth [23]: 0.97
- normalized growth [24]: 0.94
- normalized growth [25]: 0.886
- normalized growth [26]: 0.99
- normalized growth [27]: 0.985
- normalized growth [28]: 1.13
- normalized growth [29]: 0.975

Structure (SMILES): S=c1[nH]nc(SCCSc2n[nH]c(=S)s2)s1
- normalized growth [1]: 0.969
- normalized growth [2]: 1.04
- normalized growth [3]: 0.947
- normalized growth [4]: 0.993
- normalized growth [5]: 1.03
- normalized growth [6]: 1.02
- normalized growth [7]: 0.952
- normalized growth [8]: 0.987
- normalized growth [9]: 1.1
- normalized growth [10]: 1.02
- normalized growth [30]: 0.93 (active)
- normalized growth [11]: 1.02
- normalized growth [12]: 1.06
- normalized growth [14]: 1
- normalized growth [15]: 0.989
- normalized growth [16]: 0.945
- normalized growth [17]: 1.16
- normalized growth [18]: 0.988
- normalized growth [19]: 0.969
- normalized growth [20]: 0.994
- normalized growth (S. cerevisiae deletion strains, locus YMR307W, strain GAS1, hits give low values): 1
- normalized growth [21]: 1
- normalized growth [22]: 0.963
- normalized growth [23]: 0.987
- normalized growth [24]: 0.989
- normalized growth [26]: 0.965
- normalized growth [27]: 0.984
- normalized growth [28]: 1.02
- normalized growth [29]: 0.988

Structure (SMILES): FC(F)(F)c1cccc(CSc2n[nH]c(=S)s2)c1
- normalized growth [1]: 0.774 (active)
- normalized growth [2]: 0.479 (active)
- normalized growth [3]: 0.522 (active)
- normalized growth [4]: 0.883 (active)
- normalized growth [5]: 0.903
- normalized growth [6]: 0.861 (active)
- normalized growth [7]: 0.427 (active)
- normalized growth [9]: 0.728
- normalized growth [10]: 0.592 (active)
- normalized growth [30]: 0.51 (active)
- normalized growth [11]: 0.791 (active)
- normalized growth [12]: 0.31 (active)
- normalized growth [13]: 0.887 (active)
- normalized growth [14]: 0.706 (active)
- normalized growth [15]: 0.797 (active)
- normalized growth [16]: 0.593 (active)
- normalized growth [17]: 0.838
- normalized growth [18]: 0.914
- normalized growth [19]: 0.606 (active)
- normalized growth [20]: 0.763 (active)
- normalized growth [21]: 0.533 (active)
- normalized growth [22]: 0.787 (active)
- normalized growth [23]: 0.873 (active)
- normalized growth [24]: 0.824 (active)
- normalized growth [25]: 0.409 (active)
- normalized growth [27]: 0.833 (active)
- normalized growth [28]: 0.638 (active)

Structure (SMILES): O=[N+]([O-])c1cnc(Sc2nnc(SCc3cccc(C(F)(F)F)c3)s2)s1
- normalized growth (S. cerevisiae deletion strains, locus YAR019C, strain CDC15, hits give low values): 0.098 (active)
- normalized growth (S. cerevisiae deletion strains, locus YBL105C, strain PKC1, hits give low values): 0.0818 (active)
- normalized growth (S. cerevisiae deletion strains, locus YBR135W, strain CKS1, hits give low values): 0.0984 (active)
- normalized growth (S. cerevisiae deletion strains, locus YBR136W, strain MEC1, hits give low values): 0.0945 (active)
- normalized growth (S. cerevisiae deletion strains, locus YBR160W, strain CDC28, hits give low values): 0.0963 (active)
- normalized growth (S. cerevisiae deletion strains, locus YDL017W, strain CDC7, hits give low values): 0.0822 (active)
- normalized growth (S. cerevisiae deletion strains, locus YDL028C, strain MPS1, hits give low values): 0.111 (active)
- normalized growth [3]: 0.107 (active)
- normalized growth (S. cerevisiae deletion strains, locus YDL108W, strain KIN28, hits give low values): 0.0971 (active)
- normalized growth (S. cerevisiae deletion strains, locus YDL132W, strain cdc53, hits give low values): 0.0889 (active)
- normalized growth (S. cerevisiae deletion strains, locus YDL214C, strain PRR2, hits give low values): 0.106 (active)
- normalized growth (S. cerevisiae deletion strains, locus YDR052C, strain DBF4, hits give low values): 0.0805 (active)
- normalized growth (S. cerevisiae deletion strains, locus YDR054C, strain cdc34, hits give low values): 0.0921 (active)
- normalized growth (S. cerevisiae deletion strains, locus YDR226W, strain ADK1, hits give low values): 0.0971 (active)
- normalized growth (S. cerevisiae deletion strains, locus YDR477W, strain SNF1, hits give low values): 0.101 (active)
- normalized growth (S. cerevisiae deletion strains, locus YER123W, strain YCK3, hits give low values): 0.111 (active)
- normalized growth (S. cerevisiae deletion strains, locus YER133W, strain GLC7, hits give low values): 0.107 (active)
- normalized growth (S. cerevisiae deletion strains, locus YFL009W, strain cdc4, hits give low values): 0.102 (active)
- normalized growth (S. cerevisiae deletion strains, locus YFL029C, strain CAK1, hits give low values): 0.098 (active)
- normalized growth (S. cerevisiae deletion strains, locus YFR003C, strain YPI1, hits give low values): 0.0893 (active)
- normalized growth (S. cerevisiae deletion strains, locus YFR019W, strain FAB1, hits give low values): 0.106 (active)
- normalized growth (S. cerevisiae deletion strains, locus YFR028C, strain CDC14, hits give low values): 0.0995 (active)
- normalized growth (S. cerevisiae deletion strains, locus YGR040W, strain KSS1, hits give low values): 0.0976 (active)
- normalized growth (S. cerevisiae deletion strains, locus YGR052W, strain FMP48, hits give low values): 0.101 (active)
- normalized growth (S. cerevisiae deletion strains, locus YGR092W, strain DBF2, hits give low values): 0.0989 (active)
- normalized growth [9]: 0.131 (active)
- normalized growth (S. cerevisiae deletion strains, locus YHR079C, strain IRE1, hits give low values): 0.0953 (active)
- normalized growth (S. cerevisiae deletion strains, locus YHR082C, strain KSP1, hits give low values): 0.13 (active)
- normalized growth (S. cerevisiae deletion strains, locus YHR205W, strain SCH9, hits give low values): -0.0106 (active)
- normalized growth (S. cerevisiae deletion strains, locus YIL147C, strain SLN1, hits give low values): 0.102 (active)
- normalized growth (S. cerevisiae deletion strains, locus YJL095W, strain BCK1, hits give low values): 0.118 (active)
- normalized growth (S. cerevisiae deletion strains, locus YJL128C, strain PBS2, hits give low values): 0.0978 (active)
- normalized growth (S. cerevisiae deletion strains, locus YJL157C, strain FAR1, hits give low values): 0.0837 (active)
- normalized growth (S. cerevisiae deletion strains, locus YJR016C, strain ILV3, hits give low values): 0.0869 (active)
- normalized growth (S. cerevisiae deletion strains, locus YJR066W, strain TOR1 (second series), hits give low values): 0.0917 (active)
- normalized growth (S. cerevisiae deletion strains, locus YJR066W, strain TOR1, hits give low values): 0.122 (active)
- normalized growth (S. cerevisiae deletion strains, locus YKL048C, strain ELM1, hits give low values): 0.111 (active)
- normalized growth (S. cerevisiae deletion strains, locus YKL067W, strain YNK1, hits give low values): 0.105 (active)
- normalized growth (S. cerevisiae deletion strains, locus YKL101W, strain HSL1, hits give low values): 0.1 (active)
- normalized growth (S. cerevisiae deletion strains, locus YKL193C, strain SDS22, hits give low values): 0.0958 (active)
- normalized growth (S. cerevisiae deletion strains, locus YKL203C, strain TOR2, hits give low values): 0.111 (active)
- normalized growth (S. cerevisiae deletion strains, locus YLR113W, strain HOG1, hits give low values): 0.127 (active)
- normalized growth (S. cerevisiae deletion strains, locus YLR133W, strain CKI1, hits give low values): 0.0966 (active)
- normalized growth (S. cerevisiae deletion strains, locus YLR403W, strain SFP1, hits give low values): -0.00531 (active)
- normalized growth (S. cerevisiae deletion strains, locus YML070W, strain DAK1, hits give low values): 0.103 (active)
- normalized growth (S. cerevisiae deletion strains, locus YMR001C, strain CDC5, hits give low values): 0.0974 (active)
- normalized growth (S. cerevisiae deletion strains, locus YMR205C, strain PFK2 (second series), hits give low values): 0.101 (active)
- normalized growth (S. cerevisiae deletion strains, locus YMR277W, strain FCP1, hits give low values): 0.0974 (active)
- normalized growth (S. cerevisiae deletion strains, locus YNL006W, strain LST8, hits give low values): 0.0863 (active)
- normalized growth (S. cerevisiae deletion strains, locus YNL020C, strain ARK1, hits give low values): 0.109 (active)
- normalized growth (S. cerevisiae deletion strains, locus YNL161W, strain CBK1, hits give low values): 0.0953 (active)
- normalized growth (S. cerevisiae deletion strains, locus YNL183C, strain NPR1, hits give low values): 0.093 (active)
- normalized growth (S. cerevisiae deletion strains, locus YNL207W, strain RIO2, hits give low values): 0.0918 (active)
- normalized growth (S. cerevisiae deletion strains, locus YNL222W, strain SSU72, hits give low values): 0.1 (active)
- normalized growth (S. cerevisiae deletion strains, locus YNL307C, strain MCK1 (second series), hits give low values): 0.108 (active)
- normalized growth (S. cerevisiae deletion strains, locus YOL078W, strain AVO1, hits give low values): 0.0995 (active)
- normalized growth (S. cerevisiae deletion strains, locus YOL136C, strain PFK27, hits give low values): 0.0976 (active)
- normalized growth (S. cerevisiae deletion strains, locus YOR061W, strain CKA2, hits give low values): 0.0984 (active)
- normalized growth (S. cerevisiae deletion strains, locus YOR119C, strain RIO1, hits give low values): 0.105 (active)
- normalized growth (S. cerevisiae deletion strains, locus YOR231W, strain MKK1, hits give low values): 0.0992 (active)
- normalized growth (S. cerevisiae deletion strains, locus YOR329C, strain SCD5, hits give low values): 0.0854 (active)
- normalized growth (S. cerevisiae deletion strains, locus YPL031C, strain PHO85, hits give low values): 0.103 (active)
- normalized growth (S. cerevisiae deletion strains, locus YPL153C, strain RAD53, hits give low values): 0.0944 (active)
- normalized growth (S. cerevisiae deletion strains, locus YPL204W, strain HRR25, hits give low values): 0.107 (active)
- normalized growth (S. cerevisiae deletion strains, locus YPL209C, strain IPL1, hits give low values): 0.0842 (active)
- normalized growth (S. cerevisiae deletion strains, locus YPL256C, strain CLN2, hits give low values): 0.133 (active)
- normalized growth (S. cerevisiae deletion strains, locus YPR025C, strain CCL1, hits give low values): 0.0989 (active)
- normalized growth (S. cerevisiae deletion strains, locus YPR106W, strain ISR1, hits give low values): 0.0861 (active)
- normalized growth (S. cerevisiae deletion strains, locus YPR111W, strain DBF20, hits give low values): 0.0999 (active)
- normalized growth (S. cerevisiae deletion strains, strain NNK1, hits give low values): 0.0942 (active)
- normalized growth (S. cerevisiae deletion strains, strain TSCII, hits give low values): 0.102 (active)
